Measurements: PubChem BioAssay (EPA / NIEHS)
The source holds several records for some structures; these can differ, active in one and inactive in another. The source made the active and inactive calls. How the source made its calls: active means hit-call score of the fitted dose curve at least 0.9, where 1 is the maximum; inactive means score below 0.9.

Experiments:
[1] = ATG_GLI_CIS: Attagene CIS-FACTORIAL HepG2 Assay for human Zinc Finger Protein GLI1 (AID 2282945); details: HepG2, Attagene cis-factorial reporter mRNA, GLI element; actives raise or lower the signal
How it was run: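 Bidirectional curve fits relative to DMSO, using reporter mRNA levels from RT-PCR plus capillary electrophoresis. Cells were HepG2 transiently carrying cis-regulated reporter constructs, harvested 24 h after dosing.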

[2] = target: Bile acid receptor (Homo sapiens) (UniProt Q96RI1); experiment: ATG_IR1_CIS: Attagene CIS-FACTORIAL HepG2 Assay for human Nuclear Receptor Subfamily 1 Group H Member 4 (NR1H4), IR1 submotif (AID 2282946); details: IR1 reporter transcription, actives raise or lower the signal
How it was run: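 Cells (human HepG2) carry transiently transfected cis-promoter reporter transcription units. Compounds are incubated 24 h, total RNA is reverse-transcribed and amplified, and labelled fragments are resolved by capillary electrophoresis. Curves use DMSO as baseline.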

[3] = ATG_GRE_CIS: Attagene CIS-FACTORIAL HepG2 Assay for human Glucocorticoid Response Elements (GRE) (AID 2282947); details: HepG2 GRE cis-reporter, Attagene multiplex mRNA; actives raise or lower the signal
How it was run: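 Assay uses human hepatoma HepG2 cells transfected with cis-promoter reporter units, exposed 24 h. mRNA from reporters detected by RT-PCR plus capillary electrophoresis; DMSO serves as negative control and baseline.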

[4] = ATG_ISRE_CIS: Attagene CIS-FACTORIAL HepG2 Assay for human Interferon Regulatory Factor 1 (IRF1) binding to an Interferon-Stimulated Response Element (ISRE) (AID 2282948); details: HepG2 ISRE cis-reporter (Attagene), mRNA transcription readout; actives raise or lower the signal
How it was run: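 HepG2 cells transiently transfected with multiplexed cis-promoter reporter units; after 24 h compound exposure, reporter mRNA quantified by RT-PCR, FAM labelling, HpaI digestion and capillary electrophoresis. Bidirectional fit versus DMSO baseline.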

[5] = ATG_M_32_CIS: Attagene CIS-FACTORIAL HepG2 Assay for M32 Transcription Factor (Internal Marker) (AID 2282949); details: HepG2 Attagene cis-factorial M32 reporter, mRNA; actives raise or lower the signal;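 further: background control marker of the multiplexed CIS panel rather than a real target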
How it was run: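 Internal background marker read-out: RT-PCR/capillary electrophoresis fluorescence of reporter transcripts from transiently transfected HepG2 cells after 24 h chemical exposure. Activity fitted bidirectionally relative to DMSO negative control.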

[6] = ATG_M_06_CIS: Attagene CIS-FACTORIAL HepG2 Assay for M06 Transcription Factor (Internal Marker) (AID 2282950); details: HepG2 Attagene CIS-FACTORIAL M06 internal marker reporter; actives raise or lower the signal
How it was run: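 Fluorescence-labelled RT-PCR products from cis-promoter reporter units, cut with HpaI and resolved by capillary electrophoresis, give the signal. Cells are human HepG2, dosed for 24 h. Serves as background control, fitted relative to DMSO.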

[7] = target: Hepatocyte nuclear factor 6 (Homo sapiens) (UniProt Q9UBC0); experiment: ATG_HNF6_CIS: Attagene CIS-FACTORIAL HepG2 Assay for human Hepatocyte Nuclear Factor 6 (HNF6) (AID 2282952); details: HepG2 Attagene cis-factorial HNF6 reporter transcription; actives raise or lower the signal
How it was run: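 HepG2 cells transiently transfected with cis-element-driven multiple reporter transcription units, dosed 24 h; reporter mRNA quantified by RT-PCR, FAM primer extension, HpaI digestion and capillary electrophoresis; bidirectional fit versus DMSO baseline.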

[8] = target: Heat shock factor protein 1 (Homo sapiens) (UniProt Q00613); experiment: ATG_HSE_CIS: Attagene CIS-FACTORIAL HepG2 Assay for human Heat Shock Transcription Factor 1 (HSE) (AID 2282953); details: HepG2 HSE cis-reporter, Attagene RNA transcription; actives raise or lower the signal
How it was run: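 After a 24 h incubation with test chemical, transfected HepG2 cells were harvested for RNA; reporter transcripts were measured by RT-PCR and capillary electrophoresis. Values reflect gain or loss of signal relative to DMSO.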

[9] = ATG_MRE_CIS: Attagene CIS-FACTORIAL HepG2 Assay for human Metal Responsive Element (MRE) (AID 2282954); details: HepG2 MRE cis-reporter transcription, Attagene multiplex; actives raise or lower the signal
How it was run: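 After a 24 h chemical exposure, transiently transfected HepG2 cells yield RNA whose reporter sequences are amplified, FAM-labelled and sized by capillary electrophoresis. Curves are fitted bidirectionally relative to DMSO.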

[10] = target: Paired box protein Pax-6 (Homo sapiens) (UniProt P26367); experiment: ATG_Pax6_CIS: Attagene CIS-FACTORIAL HepG2 Assay for human Paired Box 6 (PAX6) (AID 2282956); details: HepG2 CIS-FACTORIAL PAX6 reporter transcription, RNA readout; actives raise or lower the signal
How it was run: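 HepG2 cells transiently transfected with multiplexed cis-promoter reporter units (endogenous TF activity) were dosed for 24 h. Reporter mRNA was quantified by RT-PCR, 6-FAM labeling, HpaI digestion and capillary electrophoresis; bidirectional fitting versus DMSO baseline.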

[11] = ATG_PXRE_CIS: Attagene CIS-FACTORIAL HepG2 Assay for human Pregnane X Receptor Element (PXRE) (AID 2282957); details: HepG2 Attagene CIS-FACTORIAL PXRE reporter, mRNA; actives raise or lower the signal
How it was run: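 HepG2 cells transiently transfected with cis-regulated multiple reporter transcription units; endogenous factor activity measured as reporter mRNA 24 h after dosing. RT-PCR, fluorescent primer extension, HpaI digestion, capillary electrophoresis; bidirectional fit versus DMSO baseline.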

[12] = ATG_PPRE_CIS: Attagene CIS-FACTORIAL HepG2 Assay for human Peroxisome Proliferator-activated Response Element (PPRE) (AID 2282958); details: HepG2 PPRE cis-element reporter, Attagene transcription factor profiling; actives raise or lower the signal
How it was run: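 PPRE activity in HepG2: transient cis-reporter transfection, 24 h compound incubation, reporter mRNA by RT-PCR and CE fluorescence; gain/loss fitted against DMSO.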

[13] = ATG_RORE_CIS: Attagene CIS-FACTORIAL HepG2 Assay for human RAR-related Orphan Receptor Element (RORE) (AID 2282959); details: HepG2 Attagene cis-factorial RORE reporter, mRNA; actives raise or lower the signal
How it was run: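 A 24-hour exposure of transfected HepG2 hepatoma cells precedes RNA isolation and reporter RT-PCR. Labeled products are digested with HpaI and resolved by capillary electrophoresis, with gain or loss of signal scored relative to DMSO.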

[14] = ATG_Sox_CIS: Attagene CIS-FACTORIAL HepG2 Assay for human SRY-box transcription factor (SOX) (AID 2282960); details: HepG2 Attagene cis-factorial SOX reporter, mRNA; actives raise or lower the signal
How it was run: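 HepG2, cis reporter units, 24 h exposure. Reporter mRNA: RT-PCR → FAM labelling → HpaI → CE fluorescence. Bidirectional fit vs DMSO.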

[15] = target: Transcription factor Sp1 (Homo sapiens) (UniProt P08047); experiment: ATG_Sp1_CIS: Attagene CIS-FACTORIAL HepG2 Assay for human Specificity Protein 1 (Sp1) (AID 2282961); details: HepG2 Sp1 cis-reporter transcription, actives raise or lower the signal
How it was run: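 Liver-derived HepG2 cells, cis-element reporter library, 24 h treatment; RNA isolated, cDNA amplified with reporter-specific primers, FAM-labeled fragments sized on capillary analyzer. DMSO baseline, bidirectional curve fit.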

[16] = ATG_SREBP_CIS: Attagene CIS-FACTORIAL HepG2 Assay for human Sterol Regulatory Element Binding (SREBP) (AID 2282962); details: HepG2 Attagene cis-factorial SREBP reporter, mRNA; actives raise or lower the signal
How it was run: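 HepG2 cells transiently transfected with multiplexed cis-element reporter units report endogenous transcription factor activity. After 24 h of chemical exposure, reporter mRNA was quantified by RT-PCR, 6-FAM labelling, HpaI digestion and capillary electrophoresis; bidirectional fits used DMSO as baseline.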

[17] = target: Signal transducer and activator of transcription 3 (Homo sapiens) (UniProt P40763); experiment: ATG_STAT3_CIS: Attagene CIS-FACTORIAL HepG2 Assay for human Signal Transducer and Activator of Transcription 3 (STAT3) (AID 2282963); details: HepG2, Attagene cis-factorial STAT3 reporter transcription; actives raise or lower the signal
How it was run: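 After a 24 h compound incubation, total RNA from MRTU-transfected HepG2 cells was converted to cDNA and reporter sequences PCR-amplified, labelled and profiled by capillary electrophoresis. Gain and loss of signal were referenced to DMSO.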

[18] = ATG_TA_CIS: Attagene CIS-FACTORIAL HepG2 Assay for human TA Basal Promoter (AID 2282964); details: HepG2 Attagene CIS-factorial TA basal promoter reporter; actives raise or lower the signal
How it was run: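 Multiplexed mRNA reporter assay, HepG2, 24 h. Reporter cDNA amplified, 6-FAM primer-extended, HpaI-cut, CE-sized; DMSO = negative control and baseline.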

[19] = target: Hypoxia-inducible factor 1-alpha (Homo sapiens) (UniProt Q16665); experiment: ATG_HIF1a_CIS: Attagene CIS-FACTORIAL HepG2 Assay for human Hypoxia Inducible Factor 1 (HIF1A) (AID 2282951); details: HepG2 Attagene cis-factorial HIF1a reporter transcription; actives raise or lower the signal
How it was run: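 After 24 h chemical exposure of reporter-transfected HepG2 cells, reporter cDNA was PCR-amplified, labelled by 6-FAM primer extension (2 min 95 C, 20 s 68 C, 10 min 72 C), HpaI-cut (2 h, 37 C) and analysed by CE.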

[20] = ATG_PBREM_CIS: Attagene CIS-FACTORIAL HepG2 Assay for human Phenobarbital-responsive Enhancer Module (PBREM) (AID 2282955); details: HepG2 PBREM cis-reporter, Attagene multiplexed transcription; actives raise or lower the signal
How it was run: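 Measures endogenous factor action on a phenobarbital-responsive enhancer module. HepG2 transiently carrying cis reporters, 24 h treatment, mRNA read-out by RT-PCR plus capillary electrophoresis.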

Measured: AC50

Heat shock factor protein 1 (Homo sapiens), sequence (Q00613 whole entry, looked up): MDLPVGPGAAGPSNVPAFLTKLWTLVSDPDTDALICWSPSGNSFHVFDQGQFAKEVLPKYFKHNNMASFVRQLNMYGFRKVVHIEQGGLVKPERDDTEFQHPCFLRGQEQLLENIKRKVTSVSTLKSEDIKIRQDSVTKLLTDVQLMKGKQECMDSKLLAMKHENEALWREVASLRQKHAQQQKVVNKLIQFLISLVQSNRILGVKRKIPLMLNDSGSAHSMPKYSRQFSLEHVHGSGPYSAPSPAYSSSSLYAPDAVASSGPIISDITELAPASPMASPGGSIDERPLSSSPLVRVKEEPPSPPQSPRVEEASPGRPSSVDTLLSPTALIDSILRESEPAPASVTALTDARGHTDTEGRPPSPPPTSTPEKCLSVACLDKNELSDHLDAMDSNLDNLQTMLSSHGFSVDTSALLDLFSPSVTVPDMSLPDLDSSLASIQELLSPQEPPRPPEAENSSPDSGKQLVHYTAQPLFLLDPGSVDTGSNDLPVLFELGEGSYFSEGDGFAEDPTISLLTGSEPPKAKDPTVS
Transcription factor Sp1 (Homo sapiens), sequence (P08047 whole entry, looked up, the tested form may be a part): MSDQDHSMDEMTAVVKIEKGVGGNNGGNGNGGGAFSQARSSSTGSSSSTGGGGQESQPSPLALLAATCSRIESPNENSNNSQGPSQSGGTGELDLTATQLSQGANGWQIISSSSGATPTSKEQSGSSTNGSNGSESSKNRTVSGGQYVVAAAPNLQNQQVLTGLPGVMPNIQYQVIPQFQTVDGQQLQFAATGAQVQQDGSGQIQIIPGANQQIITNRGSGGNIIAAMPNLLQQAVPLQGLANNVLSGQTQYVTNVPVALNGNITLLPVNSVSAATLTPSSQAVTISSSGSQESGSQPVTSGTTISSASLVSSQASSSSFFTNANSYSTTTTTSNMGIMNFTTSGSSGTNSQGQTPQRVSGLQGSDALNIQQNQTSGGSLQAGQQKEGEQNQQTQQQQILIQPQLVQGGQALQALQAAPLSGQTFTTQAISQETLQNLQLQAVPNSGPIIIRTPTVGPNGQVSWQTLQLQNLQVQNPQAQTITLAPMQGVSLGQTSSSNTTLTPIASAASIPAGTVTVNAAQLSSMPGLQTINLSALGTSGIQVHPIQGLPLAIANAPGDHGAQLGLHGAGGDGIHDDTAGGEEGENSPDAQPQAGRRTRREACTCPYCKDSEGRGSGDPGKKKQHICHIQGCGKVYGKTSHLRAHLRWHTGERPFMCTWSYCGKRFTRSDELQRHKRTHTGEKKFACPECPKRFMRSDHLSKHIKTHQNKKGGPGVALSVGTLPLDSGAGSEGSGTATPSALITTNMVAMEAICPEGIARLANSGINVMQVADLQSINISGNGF
Signal transducer and activator of transcription 3 (Homo sapiens), sequence (P40763 whole entry, looked up): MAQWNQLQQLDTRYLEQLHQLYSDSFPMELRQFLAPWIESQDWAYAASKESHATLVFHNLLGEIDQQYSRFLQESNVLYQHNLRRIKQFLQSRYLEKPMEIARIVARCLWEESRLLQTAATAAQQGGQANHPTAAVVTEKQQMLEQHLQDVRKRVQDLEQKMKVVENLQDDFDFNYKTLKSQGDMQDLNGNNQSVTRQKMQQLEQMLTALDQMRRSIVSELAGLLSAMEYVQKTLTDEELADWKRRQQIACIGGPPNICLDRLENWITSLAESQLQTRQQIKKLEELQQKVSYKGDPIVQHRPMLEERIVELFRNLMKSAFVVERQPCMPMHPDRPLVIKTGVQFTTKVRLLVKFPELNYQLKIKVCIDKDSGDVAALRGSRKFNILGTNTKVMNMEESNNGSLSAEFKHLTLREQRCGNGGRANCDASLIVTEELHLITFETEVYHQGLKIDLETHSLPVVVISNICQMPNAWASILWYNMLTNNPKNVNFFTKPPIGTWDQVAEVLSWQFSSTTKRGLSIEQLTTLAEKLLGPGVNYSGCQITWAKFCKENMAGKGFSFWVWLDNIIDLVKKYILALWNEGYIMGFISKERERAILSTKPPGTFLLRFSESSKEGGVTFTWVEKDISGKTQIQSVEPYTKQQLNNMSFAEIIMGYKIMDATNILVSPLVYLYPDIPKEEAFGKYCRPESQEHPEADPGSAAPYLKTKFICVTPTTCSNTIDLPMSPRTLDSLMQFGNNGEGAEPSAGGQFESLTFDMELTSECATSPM
Paired box protein Pax-6 (Homo sapiens), sequence (P26367 whole entry, looked up): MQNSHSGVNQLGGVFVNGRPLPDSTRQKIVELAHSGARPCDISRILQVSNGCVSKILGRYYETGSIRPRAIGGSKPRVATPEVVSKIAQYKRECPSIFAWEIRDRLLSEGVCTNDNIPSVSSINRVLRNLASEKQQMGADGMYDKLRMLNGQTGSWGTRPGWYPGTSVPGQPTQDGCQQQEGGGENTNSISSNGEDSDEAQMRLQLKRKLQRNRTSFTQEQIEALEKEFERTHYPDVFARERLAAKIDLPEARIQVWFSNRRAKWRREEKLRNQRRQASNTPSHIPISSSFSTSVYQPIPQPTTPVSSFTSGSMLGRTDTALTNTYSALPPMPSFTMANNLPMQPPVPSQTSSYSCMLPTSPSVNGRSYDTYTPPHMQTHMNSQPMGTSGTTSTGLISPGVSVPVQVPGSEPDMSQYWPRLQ
Bile acid receptor (Homo sapiens), sequence (Q96RI1 whole entry, looked up, the tested form may be a part): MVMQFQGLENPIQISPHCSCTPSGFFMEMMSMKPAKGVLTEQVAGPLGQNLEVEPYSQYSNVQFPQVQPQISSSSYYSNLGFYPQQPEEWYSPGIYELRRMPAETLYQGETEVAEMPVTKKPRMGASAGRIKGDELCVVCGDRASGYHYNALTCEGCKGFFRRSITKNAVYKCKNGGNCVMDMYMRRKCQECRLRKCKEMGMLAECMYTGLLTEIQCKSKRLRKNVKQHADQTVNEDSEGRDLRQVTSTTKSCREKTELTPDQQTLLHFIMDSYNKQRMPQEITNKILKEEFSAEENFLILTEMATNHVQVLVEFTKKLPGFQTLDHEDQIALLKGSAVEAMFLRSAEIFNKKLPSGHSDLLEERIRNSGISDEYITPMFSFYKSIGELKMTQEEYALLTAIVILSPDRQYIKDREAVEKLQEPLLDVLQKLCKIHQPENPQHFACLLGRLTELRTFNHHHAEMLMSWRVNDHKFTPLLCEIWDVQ
Hypoxia-inducible factor 1-alpha (Homo sapiens), sequence (Q16665 whole entry, looked up): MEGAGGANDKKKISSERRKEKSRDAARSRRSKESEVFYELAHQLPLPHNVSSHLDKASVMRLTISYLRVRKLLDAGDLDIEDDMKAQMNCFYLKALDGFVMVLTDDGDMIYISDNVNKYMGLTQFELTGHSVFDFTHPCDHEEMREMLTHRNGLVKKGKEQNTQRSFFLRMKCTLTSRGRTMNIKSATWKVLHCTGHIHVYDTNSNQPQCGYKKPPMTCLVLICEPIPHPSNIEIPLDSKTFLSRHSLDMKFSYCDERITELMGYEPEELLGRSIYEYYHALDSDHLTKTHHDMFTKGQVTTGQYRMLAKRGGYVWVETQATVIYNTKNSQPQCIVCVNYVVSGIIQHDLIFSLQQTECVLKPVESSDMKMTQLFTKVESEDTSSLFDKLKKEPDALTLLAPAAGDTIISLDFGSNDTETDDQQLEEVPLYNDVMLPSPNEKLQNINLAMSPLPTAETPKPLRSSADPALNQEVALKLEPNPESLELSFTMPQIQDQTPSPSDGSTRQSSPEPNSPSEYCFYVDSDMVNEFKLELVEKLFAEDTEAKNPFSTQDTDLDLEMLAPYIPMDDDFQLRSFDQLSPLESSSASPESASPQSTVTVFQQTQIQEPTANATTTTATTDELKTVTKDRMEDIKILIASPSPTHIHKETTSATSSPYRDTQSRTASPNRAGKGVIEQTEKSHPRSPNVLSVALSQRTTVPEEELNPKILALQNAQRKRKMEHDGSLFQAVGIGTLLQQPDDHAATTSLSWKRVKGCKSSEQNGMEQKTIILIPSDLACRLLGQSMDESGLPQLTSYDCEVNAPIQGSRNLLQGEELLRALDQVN
Hepatocyte nuclear factor 6 (Homo sapiens), sequence (Q9UBC0 whole entry, looked up): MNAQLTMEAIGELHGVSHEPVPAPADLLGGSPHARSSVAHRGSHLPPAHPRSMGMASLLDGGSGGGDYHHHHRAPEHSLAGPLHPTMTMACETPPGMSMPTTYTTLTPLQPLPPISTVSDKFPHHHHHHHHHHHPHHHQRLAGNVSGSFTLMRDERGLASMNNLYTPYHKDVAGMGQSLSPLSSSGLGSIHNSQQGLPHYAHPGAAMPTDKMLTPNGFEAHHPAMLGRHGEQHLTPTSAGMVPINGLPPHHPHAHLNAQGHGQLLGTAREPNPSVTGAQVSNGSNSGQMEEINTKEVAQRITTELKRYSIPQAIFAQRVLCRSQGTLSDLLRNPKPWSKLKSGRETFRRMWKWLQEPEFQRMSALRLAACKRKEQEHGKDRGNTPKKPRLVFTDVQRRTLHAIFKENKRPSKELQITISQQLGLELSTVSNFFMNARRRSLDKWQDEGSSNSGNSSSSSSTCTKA

COc1cc(CCC(=O)CC(=O)CCc2ccc(O)c(OC)c2)ccc1O
active: [9] 76.4 µM | [11] 8.44 µM
not listed: [19] | [20]
inactive: all other assays above

Oc1cc2ccccc2c2ccccc12
active: [11] 3.71 µM
not listed: [20]
inactive: all other assays above

CCCCCCCC(=O)O
not listed: [2] | [5] | [12] | [20]
inactive: all other assays above

CC[C@H](C)[C@@H](C(=O)O)n1sc2ccccc2c1=O
not listed: [5] | [19] | [20]
inactive: all other assays above

C#C[C@]1(O)CC[C@H]2[C@@H]3CCC4=CC(=O)CC[C@@H]4[C@H]3CC[C@@]21C
active: [11] 26.9 µM [middle of 4 runs]
not listed: [2] | [5] | [7] | [19] | [20]
inactive: all other assays above

CN1CCC[C@H]1c1cccnc1
not listed: [2] | [3] | [8] | [12] | [19]
inactive: all other assays above

C[C@@H]1C[C@H]2[C@@H]3CCC4=CC(=O)C=C[C@]4(C)[C@@]3(F)[C@@H](O)C[C@]2(C)[C@@]1(O)C(=O)COP(=O)(O)O
active: [3] 77.6 nM [middle of 4 runs] | [11] 25.9 µM
inactive: [1] | [4] | [6] | [7] | [8] | [9] | [10] | [11] | [12] | [13] | [14] | [15] | [16] | [17] | [18]

Cc1oc(-c2ccccc2)nc1CCOc1ccc(C[C@H](Nc2ccccc2C(=O)c2ccccc2)C(=O)O)cc1
active: [2] 11 µM | [19] 17.6 µM | [8] 17.6 µM | [9] 20.8 µM | [10] 14.4 µM
not listed: [5] | [12] | [20]
inactive: all other assays above

CCCCCCCCC(=O)O
not listed: [2] | [12] | [19] | [20]
inactive: all other assays above

CCC(C)(C)C1CCC(O)CC1 (stereo not given)
active: [11] 21.9 µM [middle of 4 runs]
not listed: [2] | [3] | [5] | [13] | [19] | [20]
inactive: all other assays above

Cc1cc(CCN2CCN(c3nsc4ccccc34)CC2)cc2c1NC(=O)CC2(C)C
active: [4] 8.79 µM | [9] 13.3 µM | [11] 1.16 µM | [13] 6.32 µM | [15] 14.7 µM
not listed: [5] | [12] | [19] | [20]
inactive: all other assays above

OC1CCCCC1
not listed: [2] | [5] | [19]
inactive: all other assays above

CCOC(=O)CC(O)(CC(=O)OCC)C(=O)OCC
active: [11] 50.4 µM
inactive: [1] | [3] | [4] | [6] | [19] | [7] | [8] | [9] | [20] | [10] | [11] | [13] | [14] | [15] | [16] | [17] | [18]
